SMILES strings stand for the structures. “And” between values parts separate entries of the source, which are not always exact repeats. Equal entries are not always repeated. The source made the active and inactive calls.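 Rule for the calls, unless noted: active = thallium flux through the channel raised or lowered by more than 3 SD from vehicle-only wells, actives on both sides; inactive = the rest.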

Experiment [1] can be described thus: Wnt pathway potentiators raising nuclear beta-catenin – imaging, WNT3A-conditioned medium, mouse C2C12, NPC library, primary screen (AID 1117326; in the data active = nuclear beta-catenin stimulation mostly above about 4.2%, no sharp cut-off; inactive = mostly below about 10%). As to conditions: stronger effect = higher value.
Experiment [2] is described as follows: stimulators of insulin release from INS-1E, primary screen, cell-based, 5 mM glucose, NPC library (AID 1117329;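 active = compound raises insulin release from rat beta cells at 5 mM glucose, no numeric limit stated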). As to conditions: rat INS-1E insulin secretion, at 10 µM, stronger effect = higher value.
Experiment [3] is described as follows: growth inhibition of GSK3B-pretreated HCT116 cells – cell-based, CellTiter-Glo, 0.2 to 20 µM (AID 1117336;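 active = compounds lowering colon cancer cell viability after pretreatment blocking the GSK3B kinase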). As to conditions: HCT116 viability after GSK3B inhibitor, at 20 µM, stronger effect = higher value.
Experiment [4] in a line: inhibition of endothelial tube formation, primary screen, imaging, VEGF stimulated, CD31 staining, tube area, NPC library (AID 1117340;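 active = compound that reduces growth-factor-driven endothelial tube area in a mixed cell culture, no cutoff stated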). To be noted: VEGF-stimulated ADSC/ECFC co-culture, at 10 µM, stronger effect = higher value.
Experiment [5] is described as follows: GLP1 release stimulators, primary, NCI-H716, NPC library (AID 1117341;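 active = compound raises GLP1 secretion from the human gut endocrine cells, with no numeric limit stated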). As to conditions: NCI-H716 cells, at 10 µM, stronger effect = higher value.
Experiment [6] in a line: HCT116 colon cancer cell growth inhibition, primary screen, CellTiter-Glo luminescence, NPC library (AID 1117342;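 active = compounds that lower survival of HCT116 colon cancer cells in the luminescence readout, no numeric limit stated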). To be noted: at 20 µM (top of the series). A general note: Cellular ATP, detected with luciferase, serves as a proxy for viable cell number.
Experiment [7] can be described thus: reduced SW480 viability measured with CellTiter-Glo, NPC library, primary (AID 1117343;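 active = compounds that lower viability of the colon cancer cells in the luminescence readout, with no numeric limit stated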). As to conditions: CellTiter-Glo luminescence; at 20 µM (top of the series).
Experiment [8] in a line: NPC library primary testing for decreased DLD-1 cell viability via CellTiter-Glo (AID 1117346;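 active = compounds that lower survival of DLD-1 colon cancer cells in the luminescence readout, no cutoff given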). To be noted: DLD-1 viability, CellTiter-Glo luminescence; at 20 µM (top of the series).
Experiment [9] concerns the target 6-phosphogluconate dehydrogenase, decarboxylating (Homo sapiens) (UniProt P52209). As to the kind of experiment: inhibition of human phosphogluconate dehydrogenase – biochemical, recombinant enzyme, NADPH absorbance, primary screen (AID 1159550;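 active = at least 20% inhibition of 6-phosphogluconate dehydrogenase activity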). As to conditions: recombinant 6PGD, NADPH absorbance 341 nm; at 10 µM; stronger effect = higher value.
Experiment [10] in a line: modulation of C. elegans fzo-1 (AID 1259413; call rule not given here;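 note: fzo-1 mutant C. elegans worms in liquid wells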). To be noted: C. elegans fzo-1 modulator screen, mean read-out; stronger effect = higher value.
Experiment [11] is described as follows: EMT-state selective cytotoxicity in co-culture – imaging, PC-3E GFP, TEM4-18 mCherry, primary screen (AID 1345086;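 active = compounds killing one labelled cell type while sparing the other, by normalised counts and ratio limits, not self-fluorescent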;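 for all read-outs here: cells exposed to compound for 72 h before imaging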;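 for red/green cell ratio (normalised): normalised mesenchymal count divided by normalised epithelial count so high means epithelial killing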). To be noted: PC-3E GFP / TEM4-18 mCherry co-culture, imaging cell counts, at 1 µM; for red/green cell ratio (normalised): actives lie on both sides, counts scaled to control wells, 1 = unselective.
The nature of experiment [12]: MELAS cybrid and Rieske KO viability enhancers – cell-based, MELAS cybrids, Rieske KO mouse fibroblasts, CellTiter-Glo, primary screen (AID 1508586;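 active = mean z-score across replicates of 1.96 or higher in either the MELAS or the Rieske mutant cell line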;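 note: z relative to plate mean and SD of compound and empty wells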). To be noted: low glucose.
For experiment [13], the target named is NAD(+) hydrolase SARM1 (Homo sapiens) (UniProt Q6SZW1). As to the kind of experiment: blocking NAD cleavage by SARM1 SAM-TIR – cell lysate, NAD-Glo luminescence (AID 1508614;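 active = compound whose remaining NAD level is above about 45 nM, limit read from the data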;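 note: higher remaining NAD means stronger inhibition of SARM1 NADase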). As to conditions: SAM-TIR HEK293T lysate NADase, at 1 µM, stronger effect = higher value.
The target in experiment [14] is Mitogen-activated protein kinase 7 (Homo sapiens) (UniProt Q13164). Put plainly: Gal4-ERK5 driven luciferase induction – cell-based, HTS, primary screen (AID 1508626;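 active = luciferase signal above three times the same-plate solvent-only control wells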;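 note: luciferase driven by Gal4-ERK5 fusion binding five Gal4 sites before minimal TATA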). To be noted: HeLa Gal4-ERK5 transactivation, 18 h, at 5 µM, stronger effect = higher value.
For the next experiment, the system named is F380Y. Put plainly: BK channel mutant inhibitors and activators – cell-based, U2OS BacMam, thallium flux, beta subunits, selectivity assay, profiling panel (AID 1259406).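 Note: initial slope of Thallos dye fluorescence rise after thallium is added; log ratio against the mean of 0.3% DMSO vehicle wells on the same plate.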 As to conditions: U2OS BacMam BK variants, at 30 µM.
In the next experiment the test system is F380Y/beta1. The description is as above. To be noted: U2OS BacMam BK variants, at 30 µM.
For the next experiment, the system named is F380Y/beta2Delta. Described as above. As to conditions: U2OS BacMam BK variants, at 30 µM.
Another experiment deals with F380Y/beta4. Described as above. As to conditions: U2OS BacMam BK variants, at 30 µM.
Experiment [15] concerns the target Calcium-activated potassium channel subunit alpha-1 (Homo sapiens) + Leucine-rich repeat-containing protein 26 (Homo sapiens) (UniProt Q12791+Q2I0M4). Described as above. To be noted: U2OS BacMam BK variants, F380Y/Slo1WT/gamma1, at 30 µM.
[16] abbreviates: measured here: epithelial PC-3E GFP cell survival.
The mark [17] stands for this setting: measured here: mesenchymal TEM4-18 mCherry cell survival.
[18] abbreviates: MELAS cybrid survival, CellTiter-Glo 48 h, stronger effect = higher value.
[19] abbreviates: Rieske KO mouse fibroblast survival, CellTiter-Glo 72 h.

Sequence of Calcium-activated potassium channel subunit alpha-1 (Homo sapiens) + Leucine-rich repeat-containing protein 26 (Homo sapiens) (Q2I0M4 whole entry, looked up, one chain of several): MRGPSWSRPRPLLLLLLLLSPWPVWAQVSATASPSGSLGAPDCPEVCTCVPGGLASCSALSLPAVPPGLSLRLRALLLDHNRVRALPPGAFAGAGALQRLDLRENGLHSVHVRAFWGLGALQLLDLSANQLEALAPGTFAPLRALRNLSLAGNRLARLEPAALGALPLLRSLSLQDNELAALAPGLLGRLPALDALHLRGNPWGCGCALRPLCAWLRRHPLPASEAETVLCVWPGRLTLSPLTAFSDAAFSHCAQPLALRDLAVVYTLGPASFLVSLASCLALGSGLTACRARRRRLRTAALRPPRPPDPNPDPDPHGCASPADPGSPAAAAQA
Sequence of NAD(+) hydrolase SARM1 (Homo sapiens) (Q6SZW1 whole entry, looked up, the tested form may be a part): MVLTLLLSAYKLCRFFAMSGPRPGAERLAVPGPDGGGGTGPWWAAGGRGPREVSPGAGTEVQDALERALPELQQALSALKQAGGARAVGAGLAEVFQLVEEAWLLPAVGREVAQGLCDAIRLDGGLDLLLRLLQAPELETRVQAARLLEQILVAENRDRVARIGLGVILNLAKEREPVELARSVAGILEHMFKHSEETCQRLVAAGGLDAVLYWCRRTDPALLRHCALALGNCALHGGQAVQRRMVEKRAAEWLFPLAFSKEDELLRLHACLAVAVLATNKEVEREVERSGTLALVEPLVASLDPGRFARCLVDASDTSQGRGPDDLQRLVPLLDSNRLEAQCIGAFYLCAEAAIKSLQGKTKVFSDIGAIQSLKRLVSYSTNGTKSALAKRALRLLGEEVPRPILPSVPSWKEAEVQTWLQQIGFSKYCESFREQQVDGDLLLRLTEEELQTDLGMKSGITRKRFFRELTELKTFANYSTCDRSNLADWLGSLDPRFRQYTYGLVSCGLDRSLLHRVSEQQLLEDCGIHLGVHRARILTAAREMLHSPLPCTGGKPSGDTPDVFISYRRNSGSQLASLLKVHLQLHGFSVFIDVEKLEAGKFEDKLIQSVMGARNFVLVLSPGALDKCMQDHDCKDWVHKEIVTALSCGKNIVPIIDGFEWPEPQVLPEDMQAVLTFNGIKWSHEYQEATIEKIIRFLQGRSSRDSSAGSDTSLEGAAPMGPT
Sequence of 6-phosphogluconate dehydrogenase, decarboxylating (Homo sapiens) (P52209 whole entry, looked up): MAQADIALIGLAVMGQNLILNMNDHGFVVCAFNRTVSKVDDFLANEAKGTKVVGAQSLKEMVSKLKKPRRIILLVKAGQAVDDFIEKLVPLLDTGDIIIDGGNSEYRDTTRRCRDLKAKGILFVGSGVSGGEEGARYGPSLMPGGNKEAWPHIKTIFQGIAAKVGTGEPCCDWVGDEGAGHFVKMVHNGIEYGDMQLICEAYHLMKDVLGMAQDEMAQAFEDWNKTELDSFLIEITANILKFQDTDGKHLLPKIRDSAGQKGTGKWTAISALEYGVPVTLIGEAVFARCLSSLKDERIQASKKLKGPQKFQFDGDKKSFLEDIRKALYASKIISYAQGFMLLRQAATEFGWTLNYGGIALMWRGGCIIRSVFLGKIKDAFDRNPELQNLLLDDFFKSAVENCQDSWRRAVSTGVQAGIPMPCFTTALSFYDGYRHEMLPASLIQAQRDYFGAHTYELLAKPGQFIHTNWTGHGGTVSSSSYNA
Sequence of Mitogen-activated protein kinase 7 (Homo sapiens) (Q13164 whole entry, looked up, the tested form may be a part): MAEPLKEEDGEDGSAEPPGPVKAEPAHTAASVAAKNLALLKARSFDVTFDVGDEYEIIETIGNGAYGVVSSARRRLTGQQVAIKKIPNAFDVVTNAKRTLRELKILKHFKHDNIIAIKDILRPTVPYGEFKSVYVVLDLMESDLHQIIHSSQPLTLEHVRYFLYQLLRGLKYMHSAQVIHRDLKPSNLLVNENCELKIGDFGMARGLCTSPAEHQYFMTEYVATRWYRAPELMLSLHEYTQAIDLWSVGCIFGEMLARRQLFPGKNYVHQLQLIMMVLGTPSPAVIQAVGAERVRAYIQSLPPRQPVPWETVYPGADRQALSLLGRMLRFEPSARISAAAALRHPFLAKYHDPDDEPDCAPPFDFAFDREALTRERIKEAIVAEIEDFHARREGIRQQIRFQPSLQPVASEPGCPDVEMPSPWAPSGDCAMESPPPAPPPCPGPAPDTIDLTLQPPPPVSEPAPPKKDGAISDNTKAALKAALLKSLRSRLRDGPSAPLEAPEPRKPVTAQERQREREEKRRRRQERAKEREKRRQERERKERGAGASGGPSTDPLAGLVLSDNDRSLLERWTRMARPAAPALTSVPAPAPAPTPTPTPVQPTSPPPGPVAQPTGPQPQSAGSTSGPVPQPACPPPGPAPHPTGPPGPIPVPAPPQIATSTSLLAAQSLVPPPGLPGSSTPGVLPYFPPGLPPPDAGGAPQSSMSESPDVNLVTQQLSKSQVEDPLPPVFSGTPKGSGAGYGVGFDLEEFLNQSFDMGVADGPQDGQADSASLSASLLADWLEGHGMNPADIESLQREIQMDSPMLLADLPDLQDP

On to `CC(=O)OCC(CCn1cnc2cnc(N)nc21)COC(C)=O`, for which the nuclear beta-catenin stimulation in experiment [1] (at 10 µM) was 0.9% (inactive); in [1] (stimulation, at 2 µM), 2.8%. Besides, the insulin secretion stimulation in [2] was 0.7% (inactive). The viability decrease in experiment [3] is -11.8% (inactive). Also, the tube area decrease in [4] was -3.2% (inactive). Moreover, in experiment [5], the GLP1 secretion stimulation is 0.4% (inactive). Further, the inhibition of viability in experiment [6] was -2.1% (inactive). The viability decrease (inhibition) in experiment [7] is 15.5% (inactive); in experiment [8], -9.1% (inactive). Besides, the inhibition in [9] was -8.38% (inactive). For the same molecule, the mean signal in experiment [10] was 292 (inactive). Besides, in [11], the red/green cell ratio (normalised) was 0.92 (inactive). In addition, the figures for the normalised cell number in [11] (setting [16]) and in experiment [11] (setting [17]) were 1.23 and 1.14, respectively. Also, the z-score was -0.188 (inactive) and -0.285 (inactive) and 0.439 (inactive) in experiment [12] (setting [18]); -0.751 and -0.17 and -0.227 in experiment [12] (setting [19]). Besides, the remaining NAD in [13] was 10 nM (inactive). In addition, the luciferase signal in [14] is 160 AU (inactive). Besides, the log fold change Tl+ flux was 0.0311 (inactive) with F380Y; 0.035 (inactive) in the experiment on F380Y/beta1; -0.0244 (inactive) in the experiment on F380Y/beta2Delta; 0.0232 (inactive) in the experiment with F380Y/beta4; 0.0418 (inactive) in experiment [15].
As to `CCOC(=O)C1=C(C)NC(C)=C(C(=O)OC)C1c1cccc([N+](=O)[O-])c1` (stereo not drawn), the nuclear beta-catenin stimulation in [1] (at 10 µM) is -0.1% (inactive); in experiment [1] (stimulation, at 2 µM), 1.2%. The insulin secretion stimulation in experiment [2] was 2.2% (inactive). Further, in experiment [3], the viability decrease is 58.2% (active). Besides, the tube area decrease in experiment [4] is 23.7% (inactive). Further, in [5], the GLP1 secretion stimulation was -0.6% (inactive). The inhibition of viability in experiment [6] is 75.7% (active). Besides, the figures for the viability decrease (inhibition) in experiment [7] and in experiment [8] were 52.4% (active) and 40.9% (inactive), respectively. In [9], the inhibition is 2.14% (inactive). Also, in experiment [10], the mean signal is 230 (inactive). Also, in [11], the red/green cell ratio (normalised) is 1.19 (inactive). The normalised cell number in [11] (setting [16]) came to 1.11; in experiment [11] (setting [17]) it was 1.31. In addition, the z-score in experiment [12] (setting [18]) is -0.48 (inactive) and 1.38 (inactive) and -0.0841 (inactive); in experiment [12] (setting [19]) it was 0.0141 and 0.8 and 0.442. The remaining NAD in [13] was 10 nM (inactive). In addition, the log fold change Tl+ flux with F380Y is 0.00482 (inactive); with F380Y/beta1 it was -0.0255 (inactive); in the experiment with F380Y/beta2Delta, -0.0689 (inactive); with F380Y/beta4, -0.0639 (inactive); in experiment [15], 0.00177 (inactive).
Consider `NS(=O)(=O)c1cc2c(cc1Cl)NCNS2(=O)=O`, for which the nuclear beta-catenin stimulation was 0.4% (inactive) in [1] (at 10 µM) and 0.8% in [1] (stimulation, at 2 µM). Moreover, the insulin secretion stimulation in [2] is -1.9% (inactive). Besides, the viability decrease in experiment [3] was -1.55% (inactive). Moreover, the tube area decrease in [4] is -9% (inactive). The GLP1 secretion stimulation in experiment [5] is -0.3% (inactive). The inhibition of viability in [6] was 0.1% (inactive). Further, the viability decrease (inhibition) in experiment [7] is 5.4% (inactive); in experiment [8], -1% (inactive). The inhibition in experiment [9] was -1.9% (inactive). The mean signal in [10] was 233 (inactive). Besides, the red/green cell ratio (normalised) in experiment [11] is 0.89 (inactive). Besides, the normalised cell number in [11] (setting [16]) was determined as 1.24; in [11] (setting [17]), 1.11. Further, the z-score in [12] (setting [18]) is -0.267 (inactive) and -0.584 (inactive); in [12] (setting [19]), 0.408 and -0.255. Further, in experiment [13], the remaining NAD is 10 nM (inactive). The luciferase signal in experiment [14] was 96 AU (inactive). The log fold change Tl+ flux was -0.0347 (inactive) in the experiment on F380Y; -0.00418 (inactive) in the experiment on F380Y/beta1; -0.0515 (inactive) with F380Y/beta2Delta; -0.0186 (inactive) in the experiment with F380Y/beta4; -0.0022 (inactive) in [15].

As a reminder, the inhibition is the drop in the measured response relative to a control, in per cent.

(Values after PubChem BioAssay.)
